This passage reports outcome and AC50 results from PubChem BioAssay (EPA / NIEHS).

Calls of active or inactive are those of the source. Rule for the calls: active = hit-call score of the fitted dose curve at least 0.9, where 1 is the maximum; inactive = score below 0.9.

What all share (details): mRNA level, 48 h; actives raise or lower the signal
Read-out in one assay: BCL2L11 (gene 10018)
Put plainly: LTEA_HepaRG_BCL2L11: Life Technologies and Expression Analysis (LTEA) Assay for Bcl-2 (BCL2L11) gene using HepaRG (AID 2283473). Put shortly:
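Cells were plated, cultured 48 h, switched to serum-free induction medium, then dosed in duplicate for 48 h at eight half-log concentrations up to 100 uM. Lysates underwent RNA isolation and TaqMan qRT-PCR; gain or loss versus DMSO was fitted.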

Read-out in assay [1]: Apolipoprotein A-V (APOA5) gene, APOA5 (gene 116519)
As to the kind of experiment: LTEA_HepaRG_APOA5: Life Technologies and Expression Analysis (LTEA) Assay for Apolipoprotein A-V (APOA5) gene using HepaRG (AID 2283474). Put shortly:
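Human liver HepaRG cells are treated 48 h with test chemicals (100 uM top, half-log dilutions, 0.5% DMSO). APOA5 mRNA induction or loss is measured by qRT-PCR relative to vehicle.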

Read-out in assay [2]: Apoptosis regulator Bcl-2 (Homo sapiens) (UniProt P10415)
As to the kind of experiment: LTEA_HepaRG_BCL2: Life Technologies and Expression Analysis (LTEA) Assay for Bcl-2 gene using HepaRG (AID 2283475). The method, boiled down:
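Differentiated HepaRG cells in serum-free induction medium were exposed for 48 h to eight half-log concentrations up to 100 uM in 0.5% DMSO, in duplicate. BCL2 mRNA was quantified by TaqMan qRT-PCR normalised to ACTB, GAPDH and POLR2A, with bidirectional fitting versus DMSO.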

Read-out in assay [3]: Bcl-2 (BID) gene, BID (gene 637)
As to the kind of experiment: LTEA_HepaRG_BID: Life Technologies and Expression Analysis (LTEA) Assay for Bcl-2 (BID) gene using HepaRG (AID 2283476). The method, boiled down:
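Differentiated HepaRG cells in serum-free induction medium were exposed in duplicate for 48 h to eight half-log concentrations up to 100 uM in 0.5% DMSO. BID mRNA was quantified by qRT-PCR, normalized to ACTB, GAPDH and POLR2A.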

Read-out in the next assay: Caspase-3 (Homo sapiens) (UniProt P42574)
As to the kind of experiment: LTEA_HepaRG_CASP3: Life Technologies and Expression Analysis (LTEA) Assay for cysteine-aspartic acid protease (CASP3) using HepaRG (AID 2283477). The method, boiled down:
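In HepaRG liver cells dosed for 48 h at up to 100 uM (eight-point, duplicate), CASP3 expression changes are scored by qRT-PCR. Activity is fitted in both directions with 0.5% DMSO as baseline.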

Read-out in assay [4]: Cytochrome P450 (CYP24A1), CYP24A1 (gene 1591)
As to the kind of experiment: LTEA_HepaRG_CYP24A1: Life Technologies and Expression Analysis (LTEA) Assay for Cytochrome P450 (CYP24A1) using HepaRG (AID 2283478). Put shortly: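 Human liver HepaRG cultures receive each chemical for 48 h across an eight-point half-log series topping at 100 uM in 0.5% DMSO. Induction or suppression of CYP24A1 mRNA is scored relative to vehicle after housekeeping-gene normalization.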

Read-out in assay [5]: Cytochrome P450 (CYP1A2), CYP1A2 (gene 1544)
As to the kind of experiment: LTEA_HepaRG_CYP1A2: Life Technologies and Expression Analysis (LTEA) Assay for Cytochrome P450 (CYP1A2) using HepaRG (AID 2283479). The method, boiled down:
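Assesses CYP1A2 mRNA in human HepaRG liver cells after 48 h chemical exposure at up to 100 uM. Values come from qRT-PCR with bidirectional curve fitting relative to DMSO.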

Read-out in assay [6]: cysteine-aspartic acid protease (CASP8), CASP8 (gene 841)
Put plainly: LTEA_HepaRG_CASP8: Life Technologies and Expression Analysis (LTEA) Assay for cysteine-aspartic acid protease (CASP8) using HepaRG (AID 2283480). Put shortly: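 HepaRG, 48 h exposure, duplicate wells; 8 conc, half-log from 100 uM, 0.5% DMSO. Serum-free induction medium. CASP8 mRNA by TaqMan qRT-PCR, norm. ACTB/GAPDH/POLR2A; gain/loss fitted vs DMSO.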

Read-out in assay [7]: Cytochrome P450 (CYP2B6), CYP2B6 (gene 1555)
As to the kind of experiment: LTEA_HepaRG_CYP2B6: Life Technologies and Expression Analysis (LTEA) Assay for Cytochrome P450 (CYP2B6) using HepaRG (AID 2283481). Put shortly:
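Using 48 h treatment of HepaRG cells in serum-free induction medium, concentrations spanned half-log steps from 100 uM in 0.5% DMSO vehicle. CYP2B6 mRNA induction or loss is scored by qRT-PCR against DMSO.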

Read-out in assay [8]: Cytochrome P450 2C19 (Homo sapiens) (UniProt P33261)
As to the kind of experiment: LTEA_HepaRG_CYP2C19: Life Technologies and Expression Analysis (LTEA) Assay for CYP2C19 using HepaRG (AID 2283482). Put shortly:
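Human HepaRG liver cells received test chemicals for 48 h (highest 100 uM, half-log dilutions in 0.5% DMSO). CYP2C19 mRNA induction or loss is read by multiplexed qRT-PCR and fitted in both directions versus vehicle.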

Read-out in a further assay: CYP2C8 (gene 1558)
As to the kind of experiment: LTEA_HepaRG_CYP2C8: Life Technologies and Expression Analysis (LTEA) Assay for CYP2C8 using HepaRG (AID 2283483). The method, boiled down: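 CYP2C8 mRNA induction or loss, by qRT-PCR normalized to ACTB/GAPDH/POLR2A, is read in HepaRG cells after 48 h treatment. Concentrations run from 100 uM down in half-log dilutions, with 0.5% DMSO as vehicle and baseline.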

Read-out in another assay: CYP2C9 (gene 1559)
As to the kind of experiment: LTEA_HepaRG_CYP2C9: Life Technologies and Expression Analysis (LTEA) Assay for CYP2C9 using HepaRG (AID 2283484). Put shortly:
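Cells plated 48 h, switched to serum-free induction medium, then treated in duplicate for 48 h at eight concentrations (max 100 uM, 0.5% DMSO). RNA then analysed by qRT-PCR for CYP2C9; curves fitted in both directions relative to DMSO.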

Read-out in a further assay: CYP2E1 (gene 1571)
As to the kind of experiment: LTEA_HepaRG_CYP2E1: Life Technologies and Expression Analysis (LTEA) Assay for CYP2E1 using HepaRG (AID 2283485). Put shortly:
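HepaRG cells in serum-free induction medium exposed 48 h to test chemicals, 8 half-log concentrations up to 100 uM in 0.5% DMSO, duplicate. CYP2E1 mRNA by qRT-PCR, normalized to ACTB, GAPDH, POLR2A; bidirectional fit versus DMSO.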

Read-out in a further assay: CYP4A11 (gene 1579)
Put plainly: LTEA_HepaRG_CYP4A11: Life Technologies and Expression Analysis (LTEA) Assay for CYP4A11 using HepaRG (AID 2283486). The method, boiled down:
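Readout is CYP4A11 mRNA induction or suppression (qRT-PCR, ACTB/GAPDH/POLR2A normalization) in human HepaRG cells after 48 h chemical treatment, concentrations to 100 uM in 0.5% DMSO, fitted bidirectionally against vehicle.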

Read-out in assay [9]: Cytochrome P450 3A4 (Homo sapiens) (UniProt P08684)
As to the kind of experiment: LTEA_HepaRG_CYP3A4: Life Technologies and Expression Analysis (LTEA) Assay for CYP3A4 using HepaRG (AID 2283487). The method, boiled down:
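Differentiated HepaRG cells in serum-free induction medium exposed in duplicate for 48 h to 8 half-log concentrations up to 100 uM in 0.5% DMSO. CYP3A4 mRNA measured by qRT-PCR normalized to ACTB, GAPDH and POLR2A; bidirectional fit versus DMSO.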

Read-out in assay [10]: DNA damage-inducible transcript 3 (DDIT3), DDIT3 (gene 1649)
As to the kind of experiment: LTEA_HepaRG_DDIT3: Life Technologies and Expression Analysis (LTEA) Assay for DNA damage-inducible transcript 3 (DDIT3) using HepaRG (AID 2283488). The method, boiled down: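 Differentiated human HepaRG cells in serum-free induction medium were exposed in duplicate for 48 h to 8 concentrations (top 100 uM, half-log steps, 0.5% DMSO). DDIT3 mRNA measured by TaqMan qRT-PCR, normalized to ACTB/GAPDH/POLR2A; bidirectional fit versus DMSO.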

Read-out in assay [11]: Pro-epidermal growth factor (Homo sapiens) (UniProt P01133)
Put plainly: LTEA_HepaRG_EGF: Life Technologies and Expression Analysis (LTEA) Assay for Epidermal growth factor (EGF) using HepaRG (AID 2283489). The method, boiled down:
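EGF expression changes in human HepaRG cells are scored by bidirectional fitting relative to 0.5% DMSO controls. Chemicals are tested at eight half-log concentrations up to 100 uM for 48 h in serum-free induction medium.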

Read-out in assay [12]: Early growth response protein 1 (EGR1) transcription factor, EGR1 (gene 1958)
Put plainly: LTEA_HepaRG_EGR1: Life Technologies and Expression Analysis (LTEA) Assay for Early growth response protein 1 (EGR1) transcription factor using HepaRG (AID 2283490). Put shortly: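 Read-out is EGR1 mRNA level by qRT-PCR, normalized to three housekeeping genes and analysed for gain or loss of signal against 0.5% DMSO. Source cells: human HepaRG, treated 48 h at up to 100 uM in half-log dilutions.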

Read-out in assay [13]: Ezrin (EZR), EZR (gene 7430)
Put plainly: LTEA_HepaRG_EZR: Life Technologies and Expression Analysis (LTEA) Assay for Ezrin (EZR) using HepaRG (AID 2283491). The method, boiled down: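 Differentiated human HepaRG cells, 48 h after plating, were exposed in serum-free induction medium for 48 hours to eight half-log concentrations up to 100 uM in 0.5% DMSO. EZR mRNA was measured by TaqMan qRT-PCR, normalized to ACTB, GAPDH and POLR2A, and fitted bidirectionally against DMSO.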

Read-out in assay [14]: Cytochrome P450 3A7 (Homo sapiens) (UniProt P24462)
Put plainly: LTEA_HepaRG_CYP3A7: Life Technologies and Expression Analysis (LTEA) Assay for CYP3A7 using HepaRG (AID 2283492). The method, boiled down: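 Cells were thawed, plated, cultured 48 h, then treated for a further 48 h with chemicals (eight-point half-log series from 100 uM, 0.5% DMSO). RNA was isolated and CYP3A7 expression quantified by qRT-PCR normalised to ACTB, GAPDH and POLR2A.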

Apoptosis regulator Bcl-2 (Homo sapiens), sequence (P10415 whole entry, looked up): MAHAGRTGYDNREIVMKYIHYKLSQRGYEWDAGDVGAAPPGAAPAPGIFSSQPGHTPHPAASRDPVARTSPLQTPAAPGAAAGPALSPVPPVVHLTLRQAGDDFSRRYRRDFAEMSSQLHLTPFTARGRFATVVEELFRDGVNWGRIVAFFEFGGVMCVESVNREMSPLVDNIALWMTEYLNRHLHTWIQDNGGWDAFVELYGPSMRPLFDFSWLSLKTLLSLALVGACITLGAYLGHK
Cytochrome P450 2C19 (Homo sapiens), sequence (P33261 whole entry, looked up): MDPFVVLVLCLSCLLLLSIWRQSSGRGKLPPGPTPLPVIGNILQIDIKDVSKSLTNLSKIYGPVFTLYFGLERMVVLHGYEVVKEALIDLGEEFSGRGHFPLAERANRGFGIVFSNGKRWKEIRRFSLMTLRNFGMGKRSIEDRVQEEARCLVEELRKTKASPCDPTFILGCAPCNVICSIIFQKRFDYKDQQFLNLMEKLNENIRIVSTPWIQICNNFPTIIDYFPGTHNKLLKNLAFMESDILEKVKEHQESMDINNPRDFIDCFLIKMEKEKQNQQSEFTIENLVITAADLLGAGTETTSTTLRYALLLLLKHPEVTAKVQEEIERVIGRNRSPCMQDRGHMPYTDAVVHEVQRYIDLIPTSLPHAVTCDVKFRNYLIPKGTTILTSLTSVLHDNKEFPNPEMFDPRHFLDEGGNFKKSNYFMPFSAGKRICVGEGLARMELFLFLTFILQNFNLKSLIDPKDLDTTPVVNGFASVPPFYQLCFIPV
Cytochrome P450 3A4 (Homo sapiens), sequence (P08684 whole entry, looked up): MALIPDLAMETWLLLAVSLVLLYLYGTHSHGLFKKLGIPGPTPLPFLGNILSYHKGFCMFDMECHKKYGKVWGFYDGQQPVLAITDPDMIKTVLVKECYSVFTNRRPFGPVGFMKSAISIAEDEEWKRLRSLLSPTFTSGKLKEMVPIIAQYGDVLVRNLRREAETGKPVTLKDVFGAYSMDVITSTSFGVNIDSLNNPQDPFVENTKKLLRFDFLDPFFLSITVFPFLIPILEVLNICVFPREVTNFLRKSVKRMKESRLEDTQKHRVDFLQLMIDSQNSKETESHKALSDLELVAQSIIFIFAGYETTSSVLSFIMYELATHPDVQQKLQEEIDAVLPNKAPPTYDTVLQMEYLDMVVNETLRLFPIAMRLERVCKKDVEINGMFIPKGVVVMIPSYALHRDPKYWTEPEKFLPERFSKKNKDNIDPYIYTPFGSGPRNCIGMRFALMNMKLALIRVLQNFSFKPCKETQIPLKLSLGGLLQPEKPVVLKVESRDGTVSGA
Cytochrome P450 3A7 (Homo sapiens), sequence (P24462 whole entry, looked up): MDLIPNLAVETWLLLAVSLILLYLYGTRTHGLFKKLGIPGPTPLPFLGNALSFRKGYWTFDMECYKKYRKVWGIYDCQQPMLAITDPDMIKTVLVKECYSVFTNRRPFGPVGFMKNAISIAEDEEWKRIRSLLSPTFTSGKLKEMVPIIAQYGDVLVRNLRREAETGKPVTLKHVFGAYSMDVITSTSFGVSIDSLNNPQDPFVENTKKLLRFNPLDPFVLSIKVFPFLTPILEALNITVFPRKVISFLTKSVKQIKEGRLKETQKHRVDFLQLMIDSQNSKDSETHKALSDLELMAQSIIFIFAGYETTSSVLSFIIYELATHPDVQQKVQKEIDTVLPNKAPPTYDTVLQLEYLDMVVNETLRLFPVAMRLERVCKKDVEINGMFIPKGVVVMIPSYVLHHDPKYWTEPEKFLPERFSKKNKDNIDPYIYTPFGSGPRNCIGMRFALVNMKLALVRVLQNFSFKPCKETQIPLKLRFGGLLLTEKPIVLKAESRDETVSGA
Caspase-3 (Homo sapiens), sequence (P42574 whole entry, looked up): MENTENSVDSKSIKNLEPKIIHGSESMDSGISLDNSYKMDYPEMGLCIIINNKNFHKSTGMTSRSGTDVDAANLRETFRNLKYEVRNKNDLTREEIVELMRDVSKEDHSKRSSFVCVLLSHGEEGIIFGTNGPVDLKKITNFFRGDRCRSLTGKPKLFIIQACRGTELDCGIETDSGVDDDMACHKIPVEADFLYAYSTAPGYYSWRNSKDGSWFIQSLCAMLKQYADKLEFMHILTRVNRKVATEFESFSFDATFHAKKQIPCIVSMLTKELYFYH

On to `CCN(C(=O)c1cc(C)cc(OC[C@H](C)Nc2ccncc2)c1)C(C)C`, for which the result (with BCL2L11 (gene 10018); in [2]; in assay [4]; in assay [6]; in assay [11]; in assay [12]) was inactive. Further, the call in [13] was inactive. Also, the half-maximal activity concentration (AC50) (as a rule, the concentration at which the activity in the assay is half-maximal) in assay [1] was 55 µM (active); in [3] it was 0.143 µM (active); with Caspase-3 (Homo sapiens) it was 19.6 µM (active); in assay [5], 12.7 µM (active); in [7], 7.91 µM (active); in [8], 8.16 µM (active). The half-maximal activity concentration (AC50) with CYP2C8 (gene 1558) was 58.4 µM (active); in the assay with CYP2C9 (gene 1559) it was 56.6 µM (active); with CYP2E1 (gene 1571), 27.9 µM (active); with CYP4A11 (gene 1579), 33.8 µM (active); in assay [9], 8.63 µM (active); in assay [10], 48 µM (active). Moreover, the concentration at half-maximal activity (AC50) in assay [14] is 8.43 µM (active).
For `CC(O)CN(CCN(CC(C)O)CC(C)O)CC(C)O` (stereo not given), the call (with BCL2L11 (gene 10018); in [1]; in [3]; with Caspase-3 (Homo sapiens); in [4]; in assay [6]) was inactive. Also, the outcome (in [7]; in assay [8]; in the assay with CYP2C9 (gene 1559); with CYP2E1 (gene 1571); in assay [9]; in [10]) was inactive. The call in assay [11], in assay [13] and in assay [14] was inactive. In addition, the AC50 was 12.7 µM (active) in [2]; 50 µM (active) in assay [5]; 12.6 µM (active) in the assay with CYP2C8 (gene 1558); 12.8 µM (active) with CYP4A11 (gene 1579); 12.6 µM (active) in assay [12].
As for `Nc1cccc(N)c1`, the outcome (with BCL2L11 (gene 10018); in assay [1]; in assay [2]; in assay [3]; with Caspase-3 (Homo sapiens); in assay [4]) was inactive. In addition, the molecule was called inactive (in assay [6]; in [7]; in assay [8]; with CYP2C8 (gene 1558); in the assay with CYP2C9 (gene 1559); in the assay with CYP2E1 (gene 1571)). Further, the molecule was called inactive (in the assay with CYP4A11 (gene 1579); in [9]; in assay [10]; in [11]; in assay [12]; in [13]). The result in [14] was inactive. Besides, the concentration at half-maximal activity (AC50) in [5] was 33 µM (active).
